High-throughput results deposited in PubChem by several laboratories.
Sampled rows, rich in hits. Any-hit rate of the full collection: about 1.2%.
TLR9-MyD88 inh = inhibitors of TLR9-MyD88 association in cells, primary screen, cell-based, CHO, BLA complementation, fluorescence. Toll-like receptor 9 (Homo sapiens) + Myeloid differentiation primary response protein …. CCF4 FRET ratio. inhibition, % at 4.98 µM. 340,000 compounds, 0.21% hits. AID 504734, 2011;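 active = inhibition above the mean over all tested compounds plus 3 SD, cut at about 21% in these data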;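 note: 0% = DMSO only wells and 100% = clavulanate BLA inhibitor control wells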
NOD2 RIPK2 PPI = NOD2-RIPK2 binding disruptors in cells, primary screen, fluorescence, CHO cells, BLA complementation | Receptor-interacting serine/threonine-protein kinase 2 (Homo sapiens), O43353 | CCF4 ratio | inhibition, % at 4.98 µM | 360,000 compounds, 0.38% hits | AID 624267, 2012; in the data active = inhibition above about 21%;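 note: 0% = vehicle only and 100% = reference blocker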
Target sequence (O43353 whole entry, looked up): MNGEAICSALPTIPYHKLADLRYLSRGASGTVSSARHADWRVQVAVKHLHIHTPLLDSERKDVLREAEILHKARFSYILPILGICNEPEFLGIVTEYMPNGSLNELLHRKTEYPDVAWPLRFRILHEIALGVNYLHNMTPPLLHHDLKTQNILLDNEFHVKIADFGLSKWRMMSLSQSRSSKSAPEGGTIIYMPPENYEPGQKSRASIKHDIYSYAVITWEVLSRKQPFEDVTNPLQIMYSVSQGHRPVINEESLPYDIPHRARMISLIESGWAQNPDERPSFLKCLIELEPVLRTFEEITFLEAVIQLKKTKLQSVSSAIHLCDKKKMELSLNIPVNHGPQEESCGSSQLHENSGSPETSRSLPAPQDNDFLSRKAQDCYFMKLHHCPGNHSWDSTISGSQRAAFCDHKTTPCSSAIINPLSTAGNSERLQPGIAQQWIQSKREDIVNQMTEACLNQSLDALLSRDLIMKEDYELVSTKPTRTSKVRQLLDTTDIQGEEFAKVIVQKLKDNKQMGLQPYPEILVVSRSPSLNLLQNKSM
NPR1 activator = GC-A stimulated cGMP production enhancers – HEK293 GC-A cells, cGMP TR-FRET, EC30 ANP, primary screen | activation, % at 10 µM | Atrial natriuretic peptide receptor 1 (Homo sapiens), P16066 | 370,000 compounds, 0.14% hits | 0% at EC30 ANP, 100% saturating ANP | AID 1671463, 2021; in the data active = activation above about 40%
TLR4 MyD88 comp = inhibitors of TLR4-MyD88 association in cells, primary screen, cell-based, HeLa CL3-4, BLA complementation, FRET ratio | Toll-like receptor 4 (Homo sapiens) + Myeloid differentiation primary response protein … | 200,000 compounds, 0.18% hits | HeLa CL3-4 TLR4/MyD88 BLA complementation | inhibition, % at 8.4 µM; in the data active = inhibition above about 25%;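 note: 0% = vehicle and 100% = reference inhibitor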
Neddyl block = inhibitors of cullin neddylation, primary screen, biochemical, TR-FRET, uHTS, NAE and Ubc12 | NEDD8-conjugating enzyme Ubc12 (Homo sapiens) + NEDD8-activating enzyme E1 regulatory … | inhibition, % at 25 µM | 360,000 compounds, 0.58% hits; in the data active = inhibition above about 36%
NPR2 activator = human GC-B receptor activators, primary screen, HEK293 GC-B cells, cGMP TR-FRET, EC30 CNP; Atrial natriuretic peptide receptor 2 (Homo sapiens), P20594; 0% at EC30 CNP, 100% saturating CNP; activation, % at 10 µM; 370,000 compounds, 0.11% hits;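 active = activation at 10 µM reaching about 35% in either raw or pattern-adjusted values, limit read from the data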
Neddyl conf = blockade of NEDD8 conjugation to cullin – biochemical, TR-FRET, single concentration, confirmation; calls only at 25 µM; 1,800 compounds, 13% hits; AID 652217, 2013; TR-FRET cullin neddylation biochemical assay; shares compounds with Neddyl block; in the data active = inhibition above about 40%;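 note: neddylation substrate is the cullin 1 ring ligase complex with SKP2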
The depositor's hits bear a star; i = inactive; · = not tested or not shown; + = active, no number.

SMILES | TLR9-MyD88 inh | NOD2 RIPK2 PPI | NPR1 activator | TLR4 MyD88 comp | Neddyl block | NPR2 activator | Neddyl conf
Cc1cc(NC(=O)COc2cc(F)cc(F)c2)n(-c2ccccc2)n1 | · | · | 1 | · | · | 4 | ·
CC(=O)Nc1cc(-c2ccc(C(=O)N3CCOCC3)cc2)cn2c(-c3ccc(S(C)(=O)=O)cc3)cnc12 | · | -11 | 1 | · | 45* | -1 | i
CC(OC(=O)/C=C/c1cccc(F)c1)C(=O)NC1CCCCC1C (configuration not stated) | -5 | -4 | -2 | · | 0 | 1 | ·
Cc1nn(-c2ccccc2)c2c1C(c1ccc(Br)s1)C(C#N)=C(N)O2 (configuration not stated) | 8 | -4 | · | -7 | -8 | · | ·
CCOc1ccccc1C(=O)Nc1cc2c(cc1N1CCCC1)n(CC)c(=O)n2CC | 4 | -2 | 4 | · | 46* | -3 | i
C=CCN1[C@H](C)COc2cc(N3CCCC3)ccc2S1(=O)=O | · | · | -3 | · | · | -3 | ·
NC(=O)C1CCN(c2nc(-c3ccc(OCc4ccccc4)cc3)cs2)CC1 | · | · | 10 | · | · | -2 | ·
CCCCCn1c(NC2CCCCC2)nc2c1c(=O)[nH]c(=O)n2C | 2 | -11 | 48* | · | 6 | 17 | ·
Cc1nn(-c2ccccc2)c(C)c1NC(=O)COc1ccc(C#N)cc1 | -1 | -12 | 0 | -11 | 11 | -8 | ·
O=C(CCc1ccccc1)N[C@H]1[C@@H](OC(=O)c2cnccn2)CCC[C@]12C(=O)N(Cc1ccccc1)c1ccccc12 | · | · | -12 | · | · | -1 | ·
O=C(N/N=C/c1cccnc1)c1ccc(CN2c3cccc4cccc(c34)S2(=O)=O)cc1 | -20 | 2 | -10 | -4 | 46* | -5 | +
O=C(Nc1ccc(F)cc1)C(c1ccccc1)N1CCN(c2ccncc2)CC1 (configuration not stated) | · | -10 | 2 | · | 1 | 3 | ·
CN(C(=O)[C@@H](C1CC1)[C@@H](O)c1ccc2ccccc2c1)c1ccccc1 | · | · | -4 | · | · | -1 | ·
Cc1onc(-c2ccccc2)c1C(=O)Nc1ccc2c(C)cc(=O)oc2c1 | 1 | -10 | -8 | 12 | 41* | -6 | i
CC(=O)OCC1OC(n2cc(F)c(=O)[nH]c2=O)C(OC(C)=O)C1OC(C)=O (configuration not stated) | -5 | -3 | 2 | · | -2 | -1 | ·
CC(C)c1nc2oc3c(=O)[nH]cnc3c2c2c1CCC2 | -1 | -3 | 9 | -10 | 41* | -1 | i
CC(=O)Nc1cc(-c2cccc(CO)c2)cn2c(-c3ccc(C(C)=O)cc3)cnc12 | · | 4 | 0 | · | 45* | 28 | i
O=C1C(NC(=O)N2c3ccccc3C=Cc3ccccc32)CCCCN1Cc1cccc(C(F)(F)F)c1 (configuration not stated) | · | · | -5 | · | · | -1 | ·
CCOc1cc(CN2CCc3c([nH]c4ccccc34)C2)ccc1OC | -3 | -2 | -1 | · | -3 | -3 | ·
CCN(CC)CCNC(=O)Cn1c(-c2ccccn2)nc2ccccc21 | -1 | 7 | 0 | 15 | 47* | 1 | +
CCC(=O)Nc1cccc(-c2cn3ccccc3n2)c1 | 12 | -2 | 2 | 8 | 41* | 0 | i
Cc1ccccc1CN1CCCCC(NC(=O)Nc2ccccc2)C1=O (configuration not stated) | · | · | 6 | · | · | -3 | ·
C=CCN1C(C(=O)OC)CN(Cc2cn(Cc3ccc(F)cc3)nn2)CCS1(=O)=O (configuration not stated) | · | · | -1 | · | · | -2 | ·
N#Cc1nc(-c2ccco2)oc1N1CCc2ccccc2C1 | 7 | 3 | 4 | -4 | 45* | -7 | i
N#Cc1ncc(-c2ccc3c(c2)OCCOCCOCCOCCO3)nc1C#N | 8 | -2 | 2 | -17 | 38* | -2 | i
SMILES | TLR9-MyD88 inh | NOD2 RIPK2 PPI | NPR1 activator | TLR4 MyD88 comp | Neddyl block | NPR2 activator | Neddyl conf
COCCCNC(=O)C(C)N1c2cccc3cccc(c23)S1(=O)=O (configuration not stated) | -2 | -3 | -1 | · | 42* | 0 | i
COc1cc(C(=O)N/N=C/c2sc(N3CCOCC3)nc2-c2ccccc2)cc(OC)c1OC | -2 | -3 | 3 | 8 | 52* | 4 | i
CCCOc1ccc(F)cc1-c1cc(C(=O)Nc2ccc(OC)cc2C)[nH]n1 | · | 4 | 58* | · | 7 | 62* | ·
CCc1ccccc1Cn1c(=O)oc2cccnc21 | -15 | -2 | 6 | · | 48* | 0 | i
CCC(C)CNC(=O)CN1C(=O)C2CCCCN2C(=O)c2ccccc21 (configuration not stated) | · | · | 3 | · | · | 3 | ·
COc1cc(/C=C/C(=O)N(C)CC(=O)Nc2ccccc2SC)cc(OC)c1OC | -6 | 4 | -3 | · | 41* | -2 | i
Cc1cc2[nH]c3ccccc3c2c(C)n1 | 3 | -3 | 13 | -12 | 40* | -5 | i
CCc1nc(Nc2ccc(N3CCN(C(C)=O)CC3)cc2)c2oc3ccccc3c2n1 | -18 | 2 | 15 | -20 | 38* | 20 | i
CC(=O)Nc1ccc2nc(-c3ccccc3)cn2c1 | 7 | 6 | -4 | 6 | 44* | -2 | i
CCCC1CCC2(CC1)CCC2OC(=S)Nc1cccc(Cl)c1 (configuration not stated) | · | · | 1 | · | · | 6 | ·
COc1cc(NC(C)=O)ccc1-c1cc2ccccc2oc1=O | 6 | -1 | 6 | 4 | 42* | -3 | i
O=C(Nc1ccccc1)C1=C[C@@H](c2ccccc2)C[C@@H](OCc2ccc(CO)cc2)O1 | -14 | -3 | -3 | 7 | -11 | 0 | ·
COc1cc(/C=C/C(=O)OCC(=O)Nc2cc(S(=O)(=O)N3CCCCC3)ccc2C)ccc1O | -3 | 20 | -7 | -4 | 41* | -3 | i
CCOC(=O)c1c(-c2ccc(C)o2)csc1NC(=O)CSc1nnc(C)s1 | 2 | 19 | 3 | 2 | -3 | 6 | ·
O=c1[nH]c(/C(Cl)=C/c2cccc(F)c2)nc2cc(C(F)(F)F)ccc12 | 2 | -2 | -2 | 8 | 41* | 6 | i
Nc1ccc2oc3ccccc3c2c1 | -11 | -9 | 1 | -17 | 42* | 0 | i
CCNC(=O)COC(=O)CCC(=O)c1ccc(F)cc1 | -11 | -8 | -1 | · | -1 | 1 | ·
